“And” between values parts separate entries of the source, which are not always exact repeats. Equal entries are not always repeated. Records with an inconclusive call do not appear. Some compounds were tested as several samples or in several runs, with calls that do not always agree. The source made the active and inactive calls. Unless noted, calls follow the shape of the dose curve; as a rule, active = well fitted curve in the direction sought with a large enough effect in the repeat runs; inconclusive = weak or mixed curves; inactive = no such curve, though single readings can be large; an effect the other way counts as inactive or inconclusive.

The target of test [1] is Progesterone receptor (Homo sapiens) (UniProt P06401). Nature of the test: qHTS assay to identify small molecule agonists of the progesterone receptor (PR) signaling pathway (AID 1346784; calls by dose curve; also: nearly all actives have a fitted effect of over 30% in size). In short, it runs like this: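 Fluorescence from LiveBLAzer B/G FRET substrate cleavage (2 hr, RT) reported PR activation in PR-UAS-bla HEK 293T cells treated 16 hr at 37C/5% CO2 with compounds; medium contained 2% charcoal-stripped FBS.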
Sequence of Progesterone receptor (Homo sapiens) (P06401 whole entry, looked up): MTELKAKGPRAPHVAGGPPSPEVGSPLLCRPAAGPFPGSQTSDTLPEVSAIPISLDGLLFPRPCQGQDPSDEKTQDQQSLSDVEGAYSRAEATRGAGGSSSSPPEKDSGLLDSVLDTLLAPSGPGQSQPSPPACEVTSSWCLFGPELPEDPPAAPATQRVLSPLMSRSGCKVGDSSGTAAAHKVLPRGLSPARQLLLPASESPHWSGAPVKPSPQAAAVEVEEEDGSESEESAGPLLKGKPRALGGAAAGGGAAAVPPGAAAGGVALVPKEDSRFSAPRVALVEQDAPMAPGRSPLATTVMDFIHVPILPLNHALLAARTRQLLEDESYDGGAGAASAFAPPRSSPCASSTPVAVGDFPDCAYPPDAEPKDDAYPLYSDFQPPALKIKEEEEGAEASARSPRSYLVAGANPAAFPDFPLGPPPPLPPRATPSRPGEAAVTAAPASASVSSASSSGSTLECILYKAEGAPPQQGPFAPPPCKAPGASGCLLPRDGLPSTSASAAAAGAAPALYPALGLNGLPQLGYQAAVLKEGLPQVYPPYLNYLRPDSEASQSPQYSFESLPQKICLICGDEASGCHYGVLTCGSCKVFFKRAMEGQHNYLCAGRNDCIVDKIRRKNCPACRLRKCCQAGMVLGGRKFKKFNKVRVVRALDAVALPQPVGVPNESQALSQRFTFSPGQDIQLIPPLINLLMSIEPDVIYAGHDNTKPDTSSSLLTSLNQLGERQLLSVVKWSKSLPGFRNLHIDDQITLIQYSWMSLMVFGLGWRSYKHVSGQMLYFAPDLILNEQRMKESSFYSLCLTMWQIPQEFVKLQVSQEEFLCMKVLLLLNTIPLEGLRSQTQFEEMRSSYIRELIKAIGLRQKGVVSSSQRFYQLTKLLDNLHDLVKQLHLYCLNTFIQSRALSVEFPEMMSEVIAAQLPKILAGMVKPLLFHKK

Test [2] has the same target. Briefly: qHTS assay to identify small molecule antagonists of the progesterone receptor (PR) signaling pathway (AID 1346795; active = well fitted inhibition curve with a large enough effect in the signal ratio in the repeat runs, not every such curve was filed as active; the % refers to the signal ratio; also: potency is read from the fitted curve at half-maximal effect). The procedure, abridged: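 Fluorescence intensity measured 2 hr after adding beta-lactamase FRET substrate to PR-UAS-bla HEK293T cells that had been co-treated 16 hr with compound and 1 nM R5020 (final concentration) in 2% charcoal-stripped FBS.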

Test [3] in a line: qHTS assay to identify small molecule antagonists of the progesterone receptor (PR) signaling pathway - cell viability counter screen (AID 1346798). Also: series mostly up to about 92 µM; nearly all actives have a fitted effect of over 50% in size. In short, it runs like this:
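CellTiter-Glo luminescence; PR-UAS-bla HEK293T, 3,000 cells/well; compound + R5020, 16 hr, 37C/5% CO2; 30 min RT before read.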

Test [4] can be described thus: qHTS assay to identify small molecule agonists of the progesterone receptor (PR) signaling pathway - cell viability counter screen (AID 1346799; calls by dose curve; also: nearly all actives have a fitted effect of over 45% in size; also: potency is read from the fitted curve at half-maximal effect). The procedure, abridged:
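In parallel with the beta-lactamase readout, cytotoxicity toward PR-UAS-bla HEK293T cells was measured by CellTiter-Glo luminescence following 16 hr compound incubation in 2% charcoal-stripped FBS medium.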

Test [5] in a line: qHTS assay to identify small molecule agonists of the TGF-beta/Smad signaling pathway (AID 1346859; active = well fitted activation curve with a large enough effect in the signal ratio in the repeat runs, not every such curve was filed as active; the % refers to the signal ratio; also: series mostly up to about 77 µM). In short, it runs like this: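 After overnight seeding, SBE-bla HEK 293T cells are dosed with compounds in DMSO and kept 5 hr at 37 C, 5% CO2. LiveBLAzer-type FRET substrate is then applied for 2 hr at room temperature.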
Test [6] can be described thus: Human pregnane X receptor (PXR) small molecule agonists, qHTS cell viability counter screen (AID 1346977). Also: nearly all actives have a fitted effect of over 50% in size. Also: potency is read from the fitted curve at half-maximal effect. The procedure, abridged:
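Viability counter screen: CellTiter-Fluor signal in PXR-Luc HepG2 cells, 24hr compound exposure, 37C, 5% CO2.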

A short description of test [7]: Caspase-3/7 induction in HepG2 cells by small molecules, qHTS assay (AID 1346978). Also: nearly all actives have a fitted effect of over 15% in size. The procedure, abridged:
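Wild-type HepG2 cells (2,000/well) were settled 5 h at 37 C, 5% CO2, then exposed to compounds in DMSO for 17 h. Caspase-3/7 activity was read by luminescence 30 min after adding Caspase-Glo 3/7 reagent at room temperature.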

Test [8] is described as follows: Caspase-3/7 induction in CHO-K1 cells by small molecules, qHTS cell viability counter screen (AID 1346979). Also: nearly all actives have a fitted effect of over 35% in size. Also: potency is read from the fitted curve at half-maximal effect. In short, it runs like this:
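Viability readout by fluorescence (CellTiter-Fluor) on wild-type CHO-K1 cells exposed for 16hr at 37C and 5% CO2 to compounds delivered in DMSO; reagent incubated 1hr before reading.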

Test [9] can be described thus: Caspase-3/7 induction in HepG2 cells by small molecules, qHTS cell viability counter screen (AID 1346981). Also: nearly all actives have a fitted effect of over 30% in size. Also: potency is read from the fitted curve at half-maximal effect. In short, it runs like this: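 Fluorescence read-out of live-cell protease activity (CellTiter-Fluor) after 1 hr with reagent. This was measured in the same wells as the caspase-3/7 luminescence, on HepG2 cells exposed to DMSO-dissolved compounds for 16 hr at 37 C.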

In test [10] the target is Nuclear receptor subfamily 1 group I member 2 (Homo sapiens) (UniProt O75469). Nature of the test: CYP3A4 induction through human pregnane X receptor (PXR) by small molecules, qHTS assay (AID 1346984). Also: nearly all actives have a fitted effect of over 40% in size. The procedure, abridged: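 HepG2-derived DPX-2 line carrying PXR plus a CYP3A4-promoter luciferase reporter; cells plated 5 hr, compound-exposed 24 hr at 37C. CYP3A4 activity probed with 3uM (final) Luciferin-IPA for 3hr, then luciferase read after One-Glo.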
Sequence of Nuclear receptor subfamily 1 group I member 2 (Homo sapiens) (O75469 whole entry, looked up): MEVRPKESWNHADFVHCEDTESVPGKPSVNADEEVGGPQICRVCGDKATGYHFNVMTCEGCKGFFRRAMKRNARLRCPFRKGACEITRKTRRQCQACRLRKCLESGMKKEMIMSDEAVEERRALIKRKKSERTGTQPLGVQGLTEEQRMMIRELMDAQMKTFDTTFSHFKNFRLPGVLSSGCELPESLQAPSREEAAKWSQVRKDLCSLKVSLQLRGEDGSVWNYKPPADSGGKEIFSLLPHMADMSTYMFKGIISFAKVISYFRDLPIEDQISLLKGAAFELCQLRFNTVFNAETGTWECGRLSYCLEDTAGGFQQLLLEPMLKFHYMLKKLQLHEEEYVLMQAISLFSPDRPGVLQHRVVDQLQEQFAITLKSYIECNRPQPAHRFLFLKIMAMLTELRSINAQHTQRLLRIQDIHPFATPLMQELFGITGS

Test [11] shares this target. Nature of the test: Human pregnane X receptor (PXR) activation by small molecules, qHTS assay (AID 1346985). Also: nearly all actives have a fitted effect of over 40% in size. In short, it runs like this: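 DPX-2 cells (HepG2 co-transfected with a PXR response element and a CYP3A4-promoter luciferase construct) were seeded at 2,000 per well, rested 5 hr at 37C, then exposed to DMSO-dissolved compounds for 24 hr. Activation was read as luciferase luminescence.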

Test [12] concerns the target Cytochrome P450 2D6 (Homo sapiens) (UniProt P10635). Briefly: Cytochrome P450 Family 2 Subfamily D Member 6 (CYP2D6) small molecule antagonists: luciferase reporter qHTS assay (AID 1671196). Also: nearly all actives have a fitted effect of over 50% in size. Also: potency is read from the fitted curve at half-maximal effect. In short, it runs like this:
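Luminogenic proluciferin substrate, CYP2D6 enzyme; 10 min RT preincubation with compound, NADPH regeneration system added, 1 h RT. Stop/detection reagent, 20 min RT, luminescence read (RLU). Signal proportional to CYP activity.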

The target in test [13] is Cytochrome P450 2C19 (Homo sapiens) (UniProt P33261). Nature of the test: Cytochrome P450 Family 2 Subfamily C Member 19 (CYP2C19) small molecule antagonists: luciferase reporter qHTS assay (AID 1671197). Also: nearly all actives have a fitted effect of over 65% in size. Also: potency is read from the fitted curve at half-maximal effect. The procedure, abridged: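 Enzyme-substrate mix with proluciferin substrate (P450-Glo CYP2C19 system) preincubated with compounds 10 min at room temperature; NADPH regeneration solution added, 37C for 1 h; detection reagent stops reaction, luminescence read after 20 min. Ketoconazole positive control.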
Sequence of Cytochrome P450 2C19 (Homo sapiens) (P33261 whole entry, looked up): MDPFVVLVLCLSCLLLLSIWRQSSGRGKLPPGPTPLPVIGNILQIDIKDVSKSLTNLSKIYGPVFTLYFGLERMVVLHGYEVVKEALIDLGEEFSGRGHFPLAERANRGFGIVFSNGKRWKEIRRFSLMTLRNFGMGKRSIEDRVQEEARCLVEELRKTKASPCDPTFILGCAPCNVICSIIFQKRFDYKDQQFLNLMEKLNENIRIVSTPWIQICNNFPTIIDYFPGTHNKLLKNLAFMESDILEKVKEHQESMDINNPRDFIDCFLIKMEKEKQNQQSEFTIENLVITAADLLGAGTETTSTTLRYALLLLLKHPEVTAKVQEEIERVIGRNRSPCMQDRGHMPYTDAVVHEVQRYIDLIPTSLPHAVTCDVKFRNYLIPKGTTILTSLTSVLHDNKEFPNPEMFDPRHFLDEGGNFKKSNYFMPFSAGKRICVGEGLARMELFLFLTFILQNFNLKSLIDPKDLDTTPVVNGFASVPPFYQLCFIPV

A short description of test [14]: qHTS assay to identify small molecule antagonists of the TGF-beta/Smad signaling pathway - cell viability counter screen (AID 1346824). Also: nearly all actives have a fitted effect of over 50% in size. The procedure, abridged: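 SBE-bla HEK 293T cells were plated overnight at 37 C, then given compounds in DMSO plus TGF-beta1 (added as 0.25 ng/mL solution) for 5 hr. After the bla read, CellTiter-Glo was added to the same wells and luminescence read after 30 min at room temperature.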

The nature of test [15]: qHTS assay to identify small molecule agonists of the TGF-beta/Smad signaling pathway - cell viability counter screen (AID 1346829). Also: top concentration of the series differs between compounds; nearly all actives have a fitted effect of over 45% in size. The procedure, abridged:
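CellTiter-Glo luminescence readout; SBE-bla HEK 293T cells, overnight plating, compound 5 hr at 37 C/5% CO2, then bla substrate 2 hr RT, then CellTiter-Glo 30 min RT.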

Test [16] deals with Thyrotropin-releasing hormone receptor (Homo sapiens) (UniProt P34981). Briefly: qHTS assay to identify small molecule antagonists of the thyrotropin-releasing hormone receptor (TRHR) signaling pathway (AID 1346877; active = well fitted inhibition curve with a large enough effect in the repeat runs, not every such curve was filed as active; also: series mostly up to about 51 µM). The procedure, abridged:
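HEK293/TRHR cells, 18 h, 37 °C; Ca2+ dye 2 h; cpd 5 min RT; TRH 1 nM final; fluorescence read 3 min, 1 s intervals; 15 concs, triplicate.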

Test [17] shares this target. Briefly: qHTS assay to identify small molecule agonists of the thyrotropin-releasing hormone receptor (TRHR) signaling pathway (AID 1346891; calls by dose curve;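 also: HEK293 cells expressing TRHR with calcium dye readout; series mostly up to about 58 µM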). The procedure, abridged: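 Compounds were tested as agonists at 15 concentrations, in triplicate, on TRHR-Hek293 cells; calcium-sensitive dye fluorescence was recorded for 3 min following addition.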
Test [18] in a line: Caspase-3/7 induction in CHO-K1 cells by small molecules, qHTS assay (AID 1346980). Also: nearly all actives have a fitted effect of over 15% in size. The procedure, abridged:
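Wild-type cells were seeded at 1,500 per well and settled 5 hr at 37 C, 5% CO2, then exposed to DMSO-dissolved compounds for 17 hr. Caspase-Glo 3/7 reagent was added, and luminescence was read after 30min at room temperature.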

Test [19] deals with Nuclear receptor subfamily 1 group I member 2 (Homo sapiens) (UniProt O75469). Nature of the test: Human pregnane X receptor (PXR) small molecule agonists, qHTS assay (AID 1346982). Also: nearly all actives have a fitted effect of over 35% in size. Also: potency is read from the fitted curve at half-maximal effect. In short, it runs like this: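 HepG2 PXR-Luc reporter line, 5% charcoal-stripped FBS; 5 hr pre-incubation, compound (DMSO) 24 hr at 37 C/5% CO2; ONE-Glo 30 min RT; luminescence read-out.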
In test [20] the target is Cytochrome P450 2C9 (Homo sapiens) (UniProt P11712). Briefly: Cytochrome P450 Family 2 Subfamily C Member 9 (CYP2C9) small molecule antagonists: luciferase reporter qHTS assay (AID 1671198). Also: nearly all actives have a fitted effect of over 50% in size. Also: potency is read from the fitted curve at half-maximal effect. In short, it runs like this: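 CYP2C9 activity was measured with a P450-Glo proluciferin substrate. Enzyme–substrate mix was held with compound for 10 min at room temperature, then NADPH regeneration solution was added for 1 h at 37C. Luciferin product was read as luminescence.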
Sequence of Cytochrome P450 2C9 (Homo sapiens) (P11712 whole entry, looked up): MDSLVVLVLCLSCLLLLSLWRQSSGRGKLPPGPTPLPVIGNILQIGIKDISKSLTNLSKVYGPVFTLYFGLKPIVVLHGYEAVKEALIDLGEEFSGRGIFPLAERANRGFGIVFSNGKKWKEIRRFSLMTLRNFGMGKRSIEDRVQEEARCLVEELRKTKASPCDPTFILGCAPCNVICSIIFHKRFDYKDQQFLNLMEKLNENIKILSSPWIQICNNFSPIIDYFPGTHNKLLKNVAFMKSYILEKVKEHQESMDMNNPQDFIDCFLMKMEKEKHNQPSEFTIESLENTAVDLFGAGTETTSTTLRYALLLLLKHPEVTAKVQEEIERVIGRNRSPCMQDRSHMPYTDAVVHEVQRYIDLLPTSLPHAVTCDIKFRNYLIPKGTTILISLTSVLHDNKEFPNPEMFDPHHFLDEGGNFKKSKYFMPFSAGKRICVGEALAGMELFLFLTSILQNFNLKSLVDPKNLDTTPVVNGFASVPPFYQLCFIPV

Sequence of Thyrotropin-releasing hormone receptor (Homo sapiens) (P34981 whole entry, looked up): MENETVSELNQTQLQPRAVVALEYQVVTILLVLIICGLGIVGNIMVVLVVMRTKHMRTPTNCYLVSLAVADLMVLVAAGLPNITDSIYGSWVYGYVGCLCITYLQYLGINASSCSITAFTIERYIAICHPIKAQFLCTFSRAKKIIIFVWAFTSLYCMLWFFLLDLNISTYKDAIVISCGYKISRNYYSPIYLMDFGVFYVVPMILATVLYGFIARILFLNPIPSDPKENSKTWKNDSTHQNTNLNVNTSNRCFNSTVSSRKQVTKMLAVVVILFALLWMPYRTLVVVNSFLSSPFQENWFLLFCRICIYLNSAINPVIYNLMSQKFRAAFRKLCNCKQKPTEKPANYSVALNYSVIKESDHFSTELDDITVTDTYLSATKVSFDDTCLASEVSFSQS
Sequence of Cytochrome P450 2D6 (Homo sapiens) (P10635 whole entry, looked up): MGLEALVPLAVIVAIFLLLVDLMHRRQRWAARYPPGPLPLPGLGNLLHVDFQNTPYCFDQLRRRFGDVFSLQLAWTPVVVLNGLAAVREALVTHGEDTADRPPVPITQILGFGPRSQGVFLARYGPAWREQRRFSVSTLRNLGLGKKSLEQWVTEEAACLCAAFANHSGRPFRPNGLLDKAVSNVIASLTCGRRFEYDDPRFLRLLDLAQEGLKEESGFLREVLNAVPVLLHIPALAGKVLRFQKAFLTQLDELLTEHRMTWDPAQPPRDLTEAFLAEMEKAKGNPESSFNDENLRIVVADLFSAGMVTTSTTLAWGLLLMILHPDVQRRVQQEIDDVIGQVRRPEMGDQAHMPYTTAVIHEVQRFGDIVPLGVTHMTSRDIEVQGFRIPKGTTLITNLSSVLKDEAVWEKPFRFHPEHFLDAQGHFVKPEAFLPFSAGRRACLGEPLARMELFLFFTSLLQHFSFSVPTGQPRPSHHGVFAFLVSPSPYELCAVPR

With `CN(Cc1cnc2nc(N)nc(N)c2n1)c1ccc(C(=O)N[C@@H](CCC(=O)O)C(=O)O)cc1`, the Potency entry in test [1], in [3], in test [4], in test [6], in test [7] and in test [8] was “inactive” throughout. In addition, the Potency result in test [9], in test [10], in test [11], in [12] and in [13] was “inactive” throughout. The Potency in [2] was 0.133 µM (active). Further, the call in [5] was inactive.

As for `c1ccc2c(c1)[nH]c1ccccc12`, the Potency in [2] was 26.8 µM (active); in [19], 47.7 µM (active) and 61.1 µM (active); in test [12] it was 39.2 µM (active) and inactive; in [13], 7.83 µM (active) and 7.96 µM (active). Further, the Potency entry in test [3], in [4], in test [14], in [15], in [16] and in [17] was “inactive” each time. The Potency result in test [6], in [7], in test [8], in test [18], in test [9] and in test [20] was “inactive” throughout. For the same compound, the outcome in test [5] was inactive.

As for `O=C(O)c1cc(=O)[nH]c(=O)[nH]1`, the Potency result in [1], in test [2], in test [4], in [14], in test [15] and in test [6] was “inactive” each time. In addition, the Potency entry in [8], in [18], in test [9], in test [19], in test [10] and in test [11] was “inactive” in each case. Further, the Potency result in test [20] was “inactive”. For the same compound, the call in [5] was inactive. Besides, the Potency in test [12] was 6.34 µM (active); in test [13], 40 µM (active) and inactive.

`CC(=O)[C@@]1(O)CC[C@H]2[C@@H]3C[C@H](C)C4=CC(=O)C=C[C@]4(C)[C@@]3(F)[C@@H](O)C[C@@]21C`: the Potency entry in [2], in test [3], in [4], in [14], in test [15] and in [16] was “inactive” each time. The Potency result in test [17], in [6], in test [7], in test [8], in test [18] and in test [9] was “inactive” in each case. Moreover, the Potency result in test [10], in test [11], in [12] and in test [13] was “inactive” throughout. Further, in test [5], the compound was classed as inactive. For the same compound, in test [20], the Potency is 10 µM (active) and 6.92 µM (active).

Turning to `O=C(O)CCCCCCCCCCCC(=O)O`, the Potency result in [1], in [2], in [3], in test [4], in test [14] and in [15] was “inactive” in each case. In addition, the Potency result in test [17], in test [6], in test [8] and in test [9] was “inactive” throughout. The Potency in test [12] was 17.6 µM (active); in test [13], 17.6 µM (active) and 39.9 µM (active).

`Nc1ccc2c(O)cc(S(=O)(=O)O)cc2c1`: the Potency result in test [1], in [14], in [15], in test [16], in [17] and in [7] was “inactive” each time. Also, the Potency entry in test [4] was “inactive and 9.69 µM (active)”; in test [6] it was 28.2 µM (active) and 21.7 µM (active); in test [8], 48.6 µM (active) and 19.3 µM (active); in test [9] it was 27.3 µM (active) and 21.7 µM (active); in [12] it was 35.6 µM (active) and 71 µM (active); in test [13], 79.8 µM (active) and 50.2 µM (active). Moreover, the Potency in test [20] was 71 µM (active). In [5], the call was inactive.

In the case of `C1CN(SSN2CCOCC2)CCO1`, the Potency result in test [1], in test [2], in [3], in [4], in test [15] and in [16] was “inactive” in each case. Moreover, the Potency entry in test [17], in [6], in test [7] and in test [9] was “inactive” throughout. The Potency is 30.3 µM (active) and 48.6 µM (active) in test [8]; 78.9 µM (active) and 31.7 µM (active) in test [12]; 35.2 µM (active) and 35.6 µM (active) in test [13]; 39.5 µM (active) and 28.3 µM (active) in test [20].

The values above are taken from PubChem BioAssay (Tox21).
